Results: ChEMBL document CHEMBL4513216, “Probing the Open Global Health Chemical Diversity Library for Multistage-Active Starting Points for Next-Generation Antimalarials” (ACS Infect Dis, 2020)
In all, about 68,000 compounds went through this assay and about 2,700 (4%) showed an effect of 50% or more. The entries come from a sample that favours strong results as a whole.

Tested on: Plasmodium berghei
Test: Screen against P. berghei liver stage (PbLuc), transformed with Luciferase, at 2uM
Assay type: functional, HepG2
Conditions: tested at 2 uM

| SMILES | INHIBITION |
| --- | --- |
| Cc1nnc([C@@]23CCO[C@@H]2CCN(S(=O)(=O)c2cccnc2)C3)o1 | 38.17% |
| CNC(=O)C1CCCN(c2nc(-c3ccco3)nc3c2CCNCC3)C1 (stereo unspecified) | -44.93% |
| CCCNc1ncc(CN2CCN(C)C(=O)C2C)cn1 (stereo unspecified) | -29.46% |
| N#Cc1ccccc1N1CCCN(C(=O)NCc2cc[nH]n2)CC1 | -13.24% |
| CN(Cc1nnc2n1CCC2)C(=O)Cc1ccc2c(c1)CCC2 | -9.49% |
| Cc1ccoc1C1=NNC(=CN2CCOC(Cn3cccn3)C2)O1 (stereo unspecified) | 60.64% |
| CC(C)(C)c1nc(CN2CCCC(Cn3cncn3)C2)no1 (stereo unspecified) | -64.16% |
| Cc1nc(CNC(=O)NC2CCN(c3ncccn3)CC2)cs1 | 56.78% |
| COC(=O)c1ccc(N2CCN(C(=O)c3cnn(C)c3)C(C)C2)cc1 (stereo unspecified) | 47.57% |
| CCN(CC)C1(Cc2cc(COC)on2)COC1 | 52.36% |
| CC(C)C1CCCN1C(=O)c1ccc(-n2ncc(C#N)c2N)cc1 (stereo unspecified) | -36.67% |
| O=C(CCc1ccc(Cl)s1)NCc1nnc2n1CCCCC2 | 58.05% |
| CC(C)(CN1CCC(Cc2ccc(CO)cc2)C1)N1CCOCC1 (stereo unspecified) | -57.88% |
| NC(=O)CC1CC2(CCNCC2)c2cc(F)ccc21 (stereo unspecified) | -8.62% |
| Nc1ccnc(N2CCCC(CO)(Cc3cccc(Cl)c3)C2)n1 (stereo unspecified) | 57.51% |
| O=C(Cc1csc(-c2ccoc2)n1)NCCC(=O)N1CCCCC1 | 45.56% |
| Cc1noc(C)c1CN1CCc2ncc(CN(C)C)n2CC1 | 1.48% |
| C=C(C)C(=O)N1CCC(C(=O)c2cc(C)cnc2N)CC1 | 6.57% |
| CCCNC(=O)N1CCN(Cc2cc(C)no2)CC1 | 26.4% |
| CC(NCC(=O)NCC(=O)Nc1ccc(F)cc1)c1cccs1 (stereo unspecified) | 16.95% |
| Cc1ccc2c(c1)N(C(=O)C1CCCOC1)CCC2 (stereo unspecified) | -13.38% |
| Cn1cc(C(=O)NCc2cn3c(n2)CN(Cc2ccncc2)CC3)cn1 | 12.38% |

| SMILES | INHIBITION |
| --- | --- |
| CCS(=O)(=O)N1CCC(c2nnc(CN3CCOCC3)n2C)CC1 | 37.3% |
| CCC(NC(=O)c1cnc(N(C)C)nc1C)c1ccncc1 (stereo unspecified) | 57.34% |
| CN1CCN(CC(NCc2ccc(F)c(F)c2)c2ccccc2)CC1 (stereo unspecified) | 12.57% |
| O=C(C1CNCCO1)N1CCC(c2cc(N3CCCC3)ncn2)CC1 (stereo unspecified) | 37.15% |
| F[C@@H]1CN(Cc2cccnc2)C[C@@H]1OCc1nc2ccccc2[nH]1 | 20.41% |
| CC(C)NC(=O)N1C[C@@H](F)[C@@H](OCc2nc3ccccc3o2)C1 | 16.47% |
| Cc1cn2nc(N3CCCC3C(=O)N3CCN(C)CC3)sc2n1 (stereo unspecified) | 7.67% |
| CCC(C)n1cnc(S(=O)(=O)N(C)C)c1 (stereo unspecified) | -15.03% |
| O=C1NC[C@@]2(C(=O)O)CN(Cc3cccc(OC4CCCC4)c3)C[C@@H]12 | 62% |
| CS(=O)(=O)CCN(CCCO)C1CCc2ccccc21 (stereo unspecified) | 14.3% |
| CCN(C(=O)Nc1nccs1)C(C)c1cccc(O)c1 (stereo unspecified) | -81.27% |
| CC(C)C(NC(=O)Cn1ccc(=O)n(C)c1=O)c1ccc(F)cc1 (stereo unspecified) | -56.99% |
| Cc1nc(CCNC(=O)NC(C)Cn2cccn2)cs1 (stereo unspecified) | 38.76% |
| C[C@@H]1CN(c2nc3c(cc2C(N)=O)CCC3)CC[C@@]1(O)C1CCC1 | 2.79% |
| Cc1nnc2n1CCN(C(=O)CN1C(=O)CSc3ccccc31)C2 | -14.79% |
| CCNC(=O)[C@@H]1C[C@@H](NC(=O)c2ccc(C#N)cc2)CN1CCCSC | 22.89% |
| O=C(NCC1Cn2nnc(-c3ccoc3)c2CO1)c1ccc[nH]1 (stereo unspecified) | 12.21% |
| CC(=O)Nc1nc(CN2CCOC(Cn3cncn3)C2)cs1 (stereo unspecified) | -0.13% |
| Cc1cccc(CCC(=O)Nc2ccnn2C2CCS(=O)(=O)C2)c1 (stereo unspecified) | 62.13% |
| COCC(=O)NC1(c2cccc(C(F)(F)F)c2)CCC1 | 24.82% |
| Cc1c(C(=O)NCCCS(C)(=O)=O)cccc1-c1ccccn1 | 3.63% |
| COc1c(C2CCCN2C(=O)c2cc(C3CC3)on2)c(C)nn1C (stereo unspecified) | -47.94% |

| SMILES | INHIBITION |
| --- | --- |
| CN(Cc1ccncn1)C(=O)CCc1[nH]nc2c1CCCC2 | -2.31% |
| CCCc1nc(CN(CC)C(=O)c2onc3ccccc23)no1 | -12.7% |
| O=C(CCN1C[C@@H]2CC[C@H]1CN(c1ncccn1)C2)NCc1ccco1 | 22.27% |
| CCCS(=O)(=O)N1Cc2c(ncn2Cc2ccccc2)C[C@H]1C(=O)OC | 39.73% |
| Cc1cnn(CC2CCCN2C(=O)c2ccc(C(N)=O)cn2)c1 (stereo unspecified) | 40.29% |
| CC(=O)NC(C)(C)c1noc(C2(C#N)CCCCC2)n1 | 22.41% |
| COCc1cnc2n1CCN(C(=O)c1ccc3ccccc3n1)C2C (stereo unspecified) | 53.08% |
| CC/C=C(/C)C(=O)NS(=O)(=O)c1ccc(C#N)c(C(F)(F)F)c1 | 57% |
| CC(=O)N1CCN(C(=O)C2CCN(c3cccnn3)C2)CC1 (stereo unspecified) | -4.8% |
| CC(C)CN1CCC2(COCc3cnc(-c4ccccc4)nc32)C1 (stereo unspecified) | 5.22% |
| Cc1ccc(CN2CCCC(c3cncc(C)n3)C2)cn1 (stereo unspecified) | -0.15% |
| COCc1nn(CC2CC2)c2c1CN(Cc1cccs1)CC2 | 51.26% |
| c1ccc(-c2nnc(CNCCn3cccn3)o2)cc1 | 51.32% |
| CCN1C(=O)CCC12CCCN(Cc1nccs1)CC2 (stereo unspecified) | -23.02% |
| O=C1NC2(CCN(CC3CC3)CC2)CC1c1ccccc1 (stereo unspecified) | 11.18% |
| Cc1csc(C(=O)N2CCC3(CC(N(C)c4ccncn4)C3)C2)c1 (stereo unspecified) | -18.68% |
| COc1cccc2ccc(CN3CCN(c4cccnc4)CC3)nc12 | -18.81% |
| CCN1CCN(c2ncc3c(=O)n(Cc4ccco4)ccc3n2)CC1 | -20.72% |
| Cc1cc(=O)n(C)cc1NC(=O)CC1CCC1 | -54.44% |
| CN1CCN(C(=O)c2n[nH]c3c2CN(C2CCOCC2)CC3)CC1 | 36.44% |
| NC1(C(=O)N2CCC(c3cc(-c4ccccc4Cl)n[nH]3)CC2)CCC1 | 54.07% |
| CN(C)CCOCC1CN(Cc2cccc(F)c2)Cc2nccn2C1 (stereo unspecified) | -0.23% |
